# Hits are enriched below; roughly 2.4% of the tested compounds scored in any of these assays.
# TLR4 MyD88 comp – inhibitors of TLR4-MyD88 association in cells, primary screen, cell-based, HeLa CL3-4, BLA complementation, FRET ratio | inhibition, % at 8.4 µM | 200,000 compounds, 0.18% hits | Toll-like receptor 4 (Homo sapiens) + Myeloid differentiation primary response protein … | HeLa CL3-4 TLR4/MyD88 BLA complementation; in the data active = inhibition above about 25%;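 note: 0% = vehicle and 100% = reference inhibitor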
# CRFR2-BP antag – antagonists of CRF-BP/CRF-R2 complex, primary screen, cell-based, HEK293, calcium dye fluorescence, uHTS. AID 588475, 2011. 350,000 compounds, 0.59% hits. CRF-induced calcium fluorescence. inhibition, % at 11.8 µM;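 active = inhibition of the ligand-induced calcium signal above about 50% at the single tested concentration, limit read from the data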
# NOD2 RIPK2 PPI – NOD2-RIPK2 binding disruptors in cells, primary screen, fluorescence, CHO cells, BLA complementation | 360,000 compounds, 0.38% hits | AID 624267, 2012 | inhibition, % at 4.98 µM | CCF4 ratio | Receptor-interacting serine/threonine-protein kinase 2 (Homo sapiens), O43353; in the data active = inhibition above about 21%;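 note: 0% = vehicle only and 100% = reference blocker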
# m5-HT2A agonist – mouse Htr2a agonists via beta-arrestin recruitment, primary screen, cell-based, luminescence. 360,000 compounds, 0.66% hits. CHO-K1 mHTR2A beta-arrestin complementation; percent of 30 µM serotonin response. activation, % at 7.6 µM. 5-hydroxytryptamine receptor 2A (Mus musculus), P35363. AID 624169, 2012;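 active = activation above a run cutoff, the mean activation of all tested compounds plus 3 SD, cut at about 14% in these data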;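 note: 0% = plate median of compound wells and 100% = 30 µM serotonin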
# ABHD5-PLIN5 inh – ABHD5-PLIN5 interaction inhibitors, primary screen, cell lysate, split luciferase complementation, luminescence; Perilipin-5 (Homo sapiens) + 1-acylglycerol-3-phosphate O-acyltransferase ABHD5 (Homo …; Split G. princeps luciferase complementation, 4 h; inhibition, % at 4 µM; 360,000 compounds, 0.78% hits;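 active = inhibition above the mean inhibition across every tested compound plus 3 SD, cut at about 22% in these data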;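 note: 0% = DMSO only wells and the 100% control is not disclosed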
# Target sequence (Q00G26 whole entry, looked up): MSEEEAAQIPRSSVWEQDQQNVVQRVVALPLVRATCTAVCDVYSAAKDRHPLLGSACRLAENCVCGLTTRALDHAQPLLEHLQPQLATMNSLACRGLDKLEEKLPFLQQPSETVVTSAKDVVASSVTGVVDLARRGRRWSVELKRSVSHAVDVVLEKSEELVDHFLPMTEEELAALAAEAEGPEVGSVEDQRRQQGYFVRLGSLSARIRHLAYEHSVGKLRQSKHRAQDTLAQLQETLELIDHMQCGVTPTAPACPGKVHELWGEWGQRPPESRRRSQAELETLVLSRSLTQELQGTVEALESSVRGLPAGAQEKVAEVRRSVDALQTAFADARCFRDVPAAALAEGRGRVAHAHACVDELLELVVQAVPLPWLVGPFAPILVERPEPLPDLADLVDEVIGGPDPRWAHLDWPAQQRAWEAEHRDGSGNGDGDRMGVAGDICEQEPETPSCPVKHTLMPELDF
# Target sequence (Q8WTS1 whole entry, looked up): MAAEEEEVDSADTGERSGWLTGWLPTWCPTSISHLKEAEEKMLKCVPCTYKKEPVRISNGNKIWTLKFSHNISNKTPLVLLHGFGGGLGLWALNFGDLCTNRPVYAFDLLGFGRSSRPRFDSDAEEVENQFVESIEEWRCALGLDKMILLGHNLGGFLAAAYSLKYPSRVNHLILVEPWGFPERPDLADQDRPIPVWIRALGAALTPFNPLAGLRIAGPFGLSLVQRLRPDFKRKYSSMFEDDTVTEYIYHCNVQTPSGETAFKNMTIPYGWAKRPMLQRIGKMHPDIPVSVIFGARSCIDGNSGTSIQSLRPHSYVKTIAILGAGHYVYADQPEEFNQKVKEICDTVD
# TLR9-MyD88 block – inhibitors of TLR9-MyD88 association in cells, primary screen, cell-based, CHO, BLA complementation, fluorescence | 340,000 compounds, 0.21% hits | Toll-like receptor 9 (Homo sapiens) + Myeloid differentiation primary response protein … | inhibition, % at 4.98 µM | CCF4 FRET ratio;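 active = inhibition above the mean over all tested compounds plus 3 SD, cut at about 21% in these data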;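 note: 0% = DMSO only wells and 100% = clavulanate BLA inhibitor control wells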
# Starred values were filed as active, the others as inactive; . = no result given.
SMILES,TLR4 MyD88 comp,CRFR2-BP antag,NOD2 RIPK2 PPI,m5-HT2A agonist,ABHD5-PLIN5 inh,TLR9-MyD88 block
COc1ccc(CN2CCN(Cc3ccc4ccccc4c3)CC2)cc1OC,.,-9,-10,-13,8,5
Cc1ccc(C(=O)Nc2ccc(C(=O)N3CCCCC3C)cc2)cc1 (stereo not drawn),10,-4,-6,-4,10,-7
N/C(CN1CCCCC1)=N\S(=O)(=O)c1cc(Cl)cc(Cl)c1,.,113*,8,-5,-2,0
CCN(Cc1ccccc1)C(c1cccc(C#N)c1)c1nnnn1C(C)(C)C (stereo not drawn),-7,89*,-13,1,5,-2
CCCCC[C@@H](C)N1C[C@@H](COCc2ccccc2)Oc2cc(N3CCC[C@@H]3COC)ccc2S1(=O)=O,.,.,4,5,-8,.
O=c1cc(-c2ccc([N+](=O)[O-])cc2)nc2cc(-c3ccc(F)cc3)[nH]n12,-1,75*,-4,1,-4,3
Fc1ccc(OCCCCCn2ccnc2)cc1,.,55*,5,1,4,-9
CN(NC(=O)Nc1ccccc1)c1cnn(C)c(=O)c1Cl,.,120*,-7,5,1,.
CC(/C=C/c1ccco1)=N/NC(=O)c1ccccc1Cl,11,-36,4,-2,22*,3
CCOc1ccc(N2CC(C(=O)NCc3nnnn3-c3ccc(C)c(C)c3)CC2=O)cc1 (stereo not drawn),.,54*,-9,-1,-5,2
CN=C(c1ccco1)n1c(=S)nc(-c2ccco2)n(C)c1=S,6,50,13,2,-26,9
CN1CCN(C2=Cc3cc(Cl)ccc3Sc3cc(F)ccc32)CC1,-1,-30,-4,-6,27*,-9
O=C(c1ccc(Br)cc1)N1CCN(c2ncccn2)CC1,.,94*,-7,-3,1,-5
Cc1ccc(S(=O)(=O)N(C(=O)c2ccncc2)c2ccc(OC(=O)c3ccncc3)c3ccccc23)c(C)c1,2,-7,17,-3,33*,12
Cc1ccc(C)c(-c2nn(-c3cc(N4CCN(CCO)CC4)ccc3[N+](=O)[O-])c(=O)c3ccccc23)c1,-14,0,22*,-1,13,3
CCOc1ccccc1NC(=O)COC(=O)C1COc2ccccc2O1 (stereo not drawn),.,95*,8,3,-1,0
CCOC(=O)C1=CCN(S(=O)(=O)c2ccc(F)cc2)C1c1ccc(Cl)c(Cl)c1 (stereo not drawn),.,.,-8,-2,-3,.
COc1ccc(CNc2nc(NCc3ccc(OC)c(OC)c3)n(C(=O)c3cccs3)n2)cc1OC,-5,-3,-8,3,23*,7
O=C(NC(=S)N1CCN(c2ccc(F)cc2)CC1)c1cccs1,-7,50*,0,-5,-8,-3
CCOC(=O)C1=NN(c2ccc(F)cc2)C2=NC(C)=C(C(=O)OC)C(c3cccs3)N12 (stereo not drawn),2,-17,1,3,0,-6
COc1cccc(C(=O)N2CCC[C@H]2C(=O)N2CCC[C@H]2C(=O)N(C)Cc2ccccc2)c1,.,.,-6,-1,4,.
CCOC(=O)C1=NN(c2ccccc2)C2=NC(C)=C(C(=O)OC)C(c3cccs3)N12 (stereo not drawn),-9,75*,-6,-3,-2,-9
O=C(O)C1=C[C@@H](c2ccc(Br)cc2)C[C@@H](OCc2ccc(CO)cc2)O1,5,76*,1,-3,0,0
COCCC(=O)Nc1ccc2c(c1)CN(C(=O)CSC)CC2,.,-4,-2,7,5,1
Clc1cccc(-c2nnc(SC/C=C/c3ccccc3)n2Cc2ccco2)c1,-3,60*,-5,-4,-1,-3
SMILES,TLR4 MyD88 comp,CRFR2-BP antag,NOD2 RIPK2 PPI,m5-HT2A agonist,ABHD5-PLIN5 inh,TLR9-MyD88 block
CCN1CCN(CC(=O)N2N=CCC2c2ccccc2)CC1 (stereo not drawn),.,70*,10,0,-12,2
C1CCN(C2CCN(c3nc4nonc4nc3N3CCSCC3)CC2)C1,-8,5,-7,-5,-4,4
S=c1[nH]nc(Cc2ccccc2)n1Cc1ccco1,11,-19,4,15*,-1,-4
Clc1cccc(CSc2nnc(-c3ccccn3)n2Cc2ccco2)c1,-17,12,4,1,23*,4
COC(=O)c1ccccc1NC(=O)CSCC(=O)Nc1ccccc1,2,-8,-11,18*,15,-2
C=CCN1CCN(C(=O)c2ccc(-c3ccccc3)cc2)CC1,.,8,6,2,-1,-8
CCOc1ccc(C(=O)Nc2cc(NC(=O)c3ccc(OCC)c(Cl)c3)cc(C(=O)O)c2)cc1Cl,-12,-15,5,1,1,-3
Cc1cccc(NC(=O)c2cc(NC(=O)C3CCCCC3C(=O)O)ccc2N2CCOCC2)c1 (stereo not drawn),.,8,7,-5,0,-2
COc1ccccc1Nc1ccc(S(=O)(=O)N2CCCCC2)cc1[N+](=O)[O-],1,51*,2,5,6,3
CN1CCOc2c1cnn(CCO)c2=O,.,.,-7,3,1,.
Fc1ccccc1N1CCN(CCCNc2ccc3nncn3n2)CC1,4,-13,-18,26*,5,10
Nc1[nH]c(C(=O)c2ccccc2)c(-c2ccc(F)cc2)c1C(=O)NCc1ccccc1,.,.,-13,-2,-2,.
O=C(NCc1ccncc1)[C@@H]1CCCN1C(=O)[C@H]1CCCN1C(=O)c1cccc(Cl)c1,.,.,4,4,6,.
CS(=O)(=O)N1CCN(C(=O)COc2ccc3ccccc3c2)CC1,.,64*,-9,0,-3,-10
FC(F)(F)c1nnc2sc(-c3cccs3)nn12,-14,52*,-9,-2,-7,2
CCCn1c(O)c2ccc(C(=O)N=NC(=O)c3cccnc3)cc2c1O,19,5,-7,21*,-5,-11
Cc1nc(C)c(-c2csc(Nc3ccc(S(N)(=O)=O)cc3)n2)s1,.,17,-7,-2,2,-10
CCCCn1c(N)c(Sc2ccccc2)c(=O)[nH]c1=O,-8,20,-3,-7,0,-1
COc1ccc(NC(=O)C2Cc3c(-c4ccccc4)ccnc3O2)cc1OC (stereo not drawn),.,.,1,2,-3,.
CCOC(=O)c1c(C)oc2c1c(CN1CCN(C(=O)OCC)CC1)c(O)c1ccccc12,2,-19,-10,2,-20,1
CC1CCCN(S(=O)(=O)c2ccc(NC(=O)Cn3nnc(-c4ccccc4F)n3)cc2)C1 (stereo not drawn),-4,8,1,-6,22*,-1
CSC1=NCCN1C(=O)Cc1ccc(Cl)cc1,4,50*,-3,2,2,-2
